# Where “and” joins values, the source holds several entries; their conditions need not be identical. Equal values may be shown once. Values without a mark were called inactive. Entries that show only a call come without a potency. Calls of active or inactive are those of the source. Unless noted, the call rests on the fitted dose curve; in most records, active means well fitted curve in the direction sought with a large enough effect in the repeat runs; inconclusive means weak or mixed curves; inactive means no such curve, though single readings can be large; an effect the other way counts as inactive or inconclusive.
# How the values were obtained:
# [1] = biological target: Androgen receptor (Homo sapiens) (UniProt P10275); experiment: qHTS assay to identify small molecule antagonists of the androgen receptor (AR) signaling pathway (AID 743035; active means well fitted inhibition curve with a large enough effect in the signal ratio in the repeat runs, not every such curve was filed as active; inconclusive means weak or mixed curves, or effect the other way; inactive means no such curve, though single readings can be large or run the other way; the % refers to the signal ratio; further: potency means the concentration at half of the fitted maximal effect)
# Androgen receptor (Homo sapiens), sequence (P10275 whole entry, looked up): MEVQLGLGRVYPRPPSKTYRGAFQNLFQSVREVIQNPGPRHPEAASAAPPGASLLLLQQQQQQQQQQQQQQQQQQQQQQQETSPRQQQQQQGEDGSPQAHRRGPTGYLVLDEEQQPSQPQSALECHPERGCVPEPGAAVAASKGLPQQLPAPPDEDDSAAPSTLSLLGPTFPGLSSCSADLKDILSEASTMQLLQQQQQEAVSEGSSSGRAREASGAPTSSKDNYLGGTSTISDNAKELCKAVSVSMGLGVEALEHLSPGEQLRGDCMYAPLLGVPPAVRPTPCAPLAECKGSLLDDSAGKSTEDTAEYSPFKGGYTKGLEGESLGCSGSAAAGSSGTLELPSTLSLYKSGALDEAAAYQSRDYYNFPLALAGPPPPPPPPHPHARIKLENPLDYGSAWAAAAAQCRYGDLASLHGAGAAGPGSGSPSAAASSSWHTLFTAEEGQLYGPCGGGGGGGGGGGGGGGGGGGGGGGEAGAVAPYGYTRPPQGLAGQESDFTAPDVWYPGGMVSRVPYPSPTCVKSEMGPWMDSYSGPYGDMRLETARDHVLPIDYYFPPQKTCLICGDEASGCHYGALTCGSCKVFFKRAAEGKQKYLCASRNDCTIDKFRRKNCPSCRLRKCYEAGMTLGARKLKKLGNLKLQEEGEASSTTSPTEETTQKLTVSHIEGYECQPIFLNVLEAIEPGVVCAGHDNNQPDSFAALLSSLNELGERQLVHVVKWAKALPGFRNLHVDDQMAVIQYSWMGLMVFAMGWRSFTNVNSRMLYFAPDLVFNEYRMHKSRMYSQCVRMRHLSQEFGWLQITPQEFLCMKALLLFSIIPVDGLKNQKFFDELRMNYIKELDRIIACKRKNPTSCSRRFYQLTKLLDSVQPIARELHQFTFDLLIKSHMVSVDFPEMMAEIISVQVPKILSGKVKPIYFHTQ
# In short: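 Antagonism is scored as loss of R1881-driven beta-lactamase reporter expression in HEK293 cells carrying the reporter under a UAS element, after 16 h co-treatment at 37C and a 2 h room-temperature FRET substrate read.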
# [2] = biological target: Androgen receptor (Homo sapiens) (UniProt P10275); experiment: qHTS assay to identify small molecule antagonists of the androgen receptor (AR) signaling pathway using the MDA cell line (AID 743042; further: nearly all actives have a fitted effect of over 55% in size; further: potency means the concentration at half of the fitted maximal effect)
# In short: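 MDA-kb2 breast carcinoma cells carrying MMTV-luciferase (AR/GR responsive) were co-treated with compounds and the agonist R1881 for 16 h at 37C. Inhibition read as ONE-Glo luminescence; CellTiter-Fluor fluorescence measured in parallel for cytotoxicity.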
# [3] = biological target: Estrogen receptor (Homo sapiens) (UniProt P03372); experiment: qHTS assay to identify small molecule antagonists of the estrogen receptor alpha (ER-alpha) signaling pathway (AID 743069; active means well fitted curve in the direction sought with a large enough effect in the signal ratio in the repeat runs, not every such curve was filed as active; inconclusive means weak or mixed curves, or effect the other way; inactive means no such curve, though single readings can be large or run the other way; the % refers to the signal ratio; further: potency means the concentration at half of the fitted maximal effect)
# Estrogen receptor (Homo sapiens), sequence (P03372 whole entry, looked up): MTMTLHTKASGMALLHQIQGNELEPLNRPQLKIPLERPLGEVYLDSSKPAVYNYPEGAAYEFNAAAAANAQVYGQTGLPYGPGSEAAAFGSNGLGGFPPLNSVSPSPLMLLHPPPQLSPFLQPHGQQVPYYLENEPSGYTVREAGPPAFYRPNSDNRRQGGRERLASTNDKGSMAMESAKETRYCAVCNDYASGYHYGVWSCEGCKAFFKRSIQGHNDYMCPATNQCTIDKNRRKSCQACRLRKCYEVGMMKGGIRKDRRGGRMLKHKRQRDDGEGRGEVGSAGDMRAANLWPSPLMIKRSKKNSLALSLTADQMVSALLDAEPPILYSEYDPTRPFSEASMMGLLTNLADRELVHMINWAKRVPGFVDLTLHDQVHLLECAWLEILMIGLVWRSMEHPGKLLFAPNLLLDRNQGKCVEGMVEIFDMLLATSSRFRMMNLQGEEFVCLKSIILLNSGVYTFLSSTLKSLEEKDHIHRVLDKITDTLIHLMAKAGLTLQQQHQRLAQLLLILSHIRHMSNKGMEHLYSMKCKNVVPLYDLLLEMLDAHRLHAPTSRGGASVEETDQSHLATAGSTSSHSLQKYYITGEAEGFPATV
# In short: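 HEK293 ER-alpha-UAS-bla GripTite cells, held overnight in 2% charcoal-stripped FBS, 5,000 cells/well, preincubated 4 h, then compound plus 17beta-estradiol for 18 h at 37C. Beta-lactamase read by LiveBLAzer B/G FRET substrate, 2 h at room temperature.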
# [4] = biological target: Peroxisome proliferator-activated receptor delta (Homo sapiens) (UniProt Q03181); experiment: qHTS assay to identify small molecule agonists of the peroxisome proliferator-activated receptor delta (PPARd) signaling pathway (AID 743212; calls by dose curve)
# Peroxisome proliferator-activated receptor delta (Homo sapiens), sequence (Q03181 whole entry, looked up): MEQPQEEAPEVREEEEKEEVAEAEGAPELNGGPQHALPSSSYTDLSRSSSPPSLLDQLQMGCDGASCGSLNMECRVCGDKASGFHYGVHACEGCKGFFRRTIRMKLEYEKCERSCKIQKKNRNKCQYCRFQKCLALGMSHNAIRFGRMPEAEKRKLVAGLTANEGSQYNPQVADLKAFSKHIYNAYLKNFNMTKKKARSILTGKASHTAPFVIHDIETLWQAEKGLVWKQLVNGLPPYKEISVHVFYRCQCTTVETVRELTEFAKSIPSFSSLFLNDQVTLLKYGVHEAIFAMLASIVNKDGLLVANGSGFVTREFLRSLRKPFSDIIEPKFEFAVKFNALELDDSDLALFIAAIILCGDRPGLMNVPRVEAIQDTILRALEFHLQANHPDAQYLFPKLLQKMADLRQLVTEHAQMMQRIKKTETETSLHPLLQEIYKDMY
# In short: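 GeneBLAzer UAS-bla HEK293H cells carrying a PPARδ construct were exposed to compounds at 37 °C. Beta-lactamase activity was read by FRET fluorescence after 2 h at room temperature with LiveBLAzer B/G substrate.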
# [5] = biological target: Peroxisome proliferator-activated receptor delta (Homo sapiens) (UniProt Q03181); experiment: qHTS assay to identify small molecule antagonists of the peroxisome proliferator-activated receptor delta (PPARd) signaling pathway (AID 743215; active means well fitted inhibition curve with a large enough effect in the signal ratio in the repeat runs, not every such curve was filed as active; inconclusive means weak or mixed curves, or effect the other way; inactive means no such curve, though single readings can be large or run the other way; the % refers to the signal ratio;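 further: cells stimulated with agonist L165041 at 300 nM final during compound exposure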; further: potency means the concentration at half of the fitted maximal effect)
# In short: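 Inhibition of L165041-driven (300 nM final) PPARd signaling is scored in HEK293H UAS-bla cells. Exposure lasts 17 h at 37 C; beta-lactamase activity is then read by FRET substrate fluorescence after 2 h at room temperature.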
# [6] = qHTS assay to identify small molecule agonists of the AP-1 signaling pathway (AID 1159526; calls by dose curve)
# [7] = biological target: Nuclear receptor subfamily 1 group I member 2 (Rattus norvegicus) (UniProt Q9R1A7); experiment: Rat pregnane X receptor (rPXR) activation by small molecules, qHTS assay (AID 1346983); details: rPXR luciferase reporter cells, One-Glo luminescence, 24 h; max activation: hits give high values; further: nearly all actives have a fitted effect of over 20% in size
# Nuclear receptor subfamily 1 group I member 2 (Rattus norvegicus), sequence (Q9R1A7 whole entry, looked up): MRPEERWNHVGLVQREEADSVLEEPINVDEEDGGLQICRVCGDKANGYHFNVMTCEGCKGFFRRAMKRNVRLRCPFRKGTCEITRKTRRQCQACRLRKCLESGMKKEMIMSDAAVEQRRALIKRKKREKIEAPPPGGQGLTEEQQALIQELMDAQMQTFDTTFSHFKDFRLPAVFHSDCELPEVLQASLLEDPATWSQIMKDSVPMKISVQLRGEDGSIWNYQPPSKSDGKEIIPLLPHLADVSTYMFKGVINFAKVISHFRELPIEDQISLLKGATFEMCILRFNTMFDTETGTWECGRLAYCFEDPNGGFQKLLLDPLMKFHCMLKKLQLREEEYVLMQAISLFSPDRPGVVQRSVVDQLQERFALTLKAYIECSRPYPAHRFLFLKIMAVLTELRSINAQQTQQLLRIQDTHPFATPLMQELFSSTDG
# In short: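 Cell-based rPXR activation assay: rPXR cells, 2,000 per well, rested 5hr at 37 C, then exposed to compounds in DMSO for 24 hr at 37 C. Luciferase activity read by One-Glo luminescence after 30 min at room temperature.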
# [8] = biological target: Nuclear receptor subfamily 1 group I member 2 (Homo sapiens) (UniProt O75469); experiment: CYP3A4 induction through human pregnane X receptor (PXR) by small molecules, qHTS assay (AID 1346984); further: nearly all actives have a fitted effect of over 40% in size
# In short: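 Steps: seed DPX-2 cells, 5 hr at 37C; pin-transfer compounds; 24 hr at 37C; add Luciferin-IPA (3uM final), 3 hr at 37C; add One-Glo, 30 min RT; read luminescence.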
# [9] = qHTS assay to identify small molecule antagonists of the peroxisome proliferator-activated receptor gamma (PPARg) signaling pathway - cell viability counter screen (AID 743194); details: Potency: co-treated with 50 nM rosiglitazone unless noted; further: nearly all actives have a fitted effect of over 55% in size; further: potency means the concentration at half of the fitted maximal effect
# In short: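 Cytotoxicity counter screen in PPARg-bla HEK293H cells, same wells as reporter assay. Compounds plus 50 nM rosiglitazone (final) for 17 h at 37 C, then viability read by CellTiter-Glo luminescence.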
# [10] = qHTS assay for small molecule agonists of the antioxidant response element (ARE) signaling pathway (AID 743202; active means well fitted activation curve with a large enough effect in the signal ratio in the repeat runs, not every such curve was filed as active; inconclusive means weak or mixed curves, or effect the other way; inactive means no such curve, though single readings can be large or run the other way; the % refers to the signal ratio; further: potency means the concentration at half of the fitted maximal effect)
# In short: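 ARE-bla HepG2 cells (beta-lactamase reporter under the antioxidant response element), plated 5 hours, then exposed to compounds 16 hours at 37 C. LiveBLAzer B/G FRET substrate added for 2 hours at room temperature; fluorescence intensity read.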
# [11] = biological target: Bile acid receptor (Homo sapiens) (UniProt Q96RI1); experiment: qHTS assay to identify small molecule agonists of the farnesoid-X-receptor (FXR) signaling pathway (AID 743220; active means well fitted activation curve with a large enough effect in the signal ratio in the repeat runs, not every such curve was filed as active; inconclusive means weak or mixed curves, or effect the other way; the % refers to the signal ratio)
# Bile acid receptor (Homo sapiens), sequence (Q96RI1 whole entry, looked up): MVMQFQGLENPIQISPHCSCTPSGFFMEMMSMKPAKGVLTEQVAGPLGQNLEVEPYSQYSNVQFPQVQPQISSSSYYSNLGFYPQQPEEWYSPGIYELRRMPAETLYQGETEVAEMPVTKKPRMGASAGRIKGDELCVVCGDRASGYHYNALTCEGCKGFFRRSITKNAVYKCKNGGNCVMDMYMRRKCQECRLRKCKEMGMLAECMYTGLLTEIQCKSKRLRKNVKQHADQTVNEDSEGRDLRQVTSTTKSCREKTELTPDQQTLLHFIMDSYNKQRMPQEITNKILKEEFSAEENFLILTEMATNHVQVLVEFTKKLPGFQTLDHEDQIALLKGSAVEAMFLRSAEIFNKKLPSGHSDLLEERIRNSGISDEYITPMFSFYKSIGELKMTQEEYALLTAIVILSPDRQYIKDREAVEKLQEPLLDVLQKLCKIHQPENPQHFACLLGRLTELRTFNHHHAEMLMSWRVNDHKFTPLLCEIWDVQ
# In short: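 Beta-lactamase reporter under UAS control in GeneBLAzer FXR HEK 293T cells (5000/well) measured with LiveBLAzer FRET substrate after 2 h at room temperature. Compound exposure lasted 16 h at 37C.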
# [12] = biological target: Vitamin D3 receptor (Homo sapiens) (UniProt P11473); experiment: qHTS assay to identify small molecule antagonists of the vitamin D receptor (VDR) signaling pathway (AID 743223; active means well fitted inhibition curve with a large enough effect in the signal ratio in the repeat runs, not every such curve was filed as active; inconclusive means weak or mixed curves, or effect the other way; inactive means no such curve, though single readings can be large or run the other way; the % refers to the signal ratio)
# Vitamin D3 receptor (Homo sapiens), sequence (P11473 whole entry, looked up): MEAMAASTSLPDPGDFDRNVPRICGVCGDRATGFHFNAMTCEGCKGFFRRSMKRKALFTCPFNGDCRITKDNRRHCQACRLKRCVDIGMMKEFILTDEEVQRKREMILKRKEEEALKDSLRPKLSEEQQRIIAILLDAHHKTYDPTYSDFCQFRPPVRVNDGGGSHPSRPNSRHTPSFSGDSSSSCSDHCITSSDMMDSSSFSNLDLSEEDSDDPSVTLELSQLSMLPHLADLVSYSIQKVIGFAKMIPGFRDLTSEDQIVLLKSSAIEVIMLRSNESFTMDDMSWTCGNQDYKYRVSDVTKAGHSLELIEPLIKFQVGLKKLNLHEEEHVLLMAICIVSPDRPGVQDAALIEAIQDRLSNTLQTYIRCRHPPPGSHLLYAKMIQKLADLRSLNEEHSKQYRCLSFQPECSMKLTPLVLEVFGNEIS
# In short: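 Cells carrying a VDR-driven beta-lactamase reporter (VDR-bla) were co-treated with compound and 3 nM final 1alpha,25-dihydroxyvitamin D3 for 16 h at 37C; reporter activity was measured as FRET substrate fluorescence after 2 h at room temperature.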
# [13] = biological target: Androgen receptor (Homo sapiens) (UniProt P10275); experiment: qHTS assay to identify small molecule agonists of the androgen receptor (AR) signaling pathway (AID 743036; active means well fitted activation curve with a large enough effect in the signal ratio in the repeat runs, with a control signal flat, not every such curve was filed as active; inconclusive means weak or mixed curves, or effect the other way; inactive means no such curve, though single readings can be large or run the other way; the % refers to the signal ratio)
# In short: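 Quantitative HTS of the Tox21 10K library in HEK293 cells bearing a stably integrated UAS-controlled beta-lactamase reporter. Compound exposure lasted 16 h at 37C. Reporter activity was detected by FRET substrate fluorescence after 2 h at room temperature.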
# [14] = biological target: Peroxisome proliferator-activated receptor gamma (Homo sapiens) (UniProt P37231); experiment: qHTS assay to identify small molecule antagonists of the peroxisome proliferator-activated receptor gamma (PPARg) signaling pathway (AID 743191; calls by dose curve; further: nearly all actives have a fitted effect of over 30% in size; further: potency means the concentration at half of the fitted maximal effect)
# Peroxisome proliferator-activated receptor gamma (Homo sapiens), sequence (P37231 whole entry, looked up): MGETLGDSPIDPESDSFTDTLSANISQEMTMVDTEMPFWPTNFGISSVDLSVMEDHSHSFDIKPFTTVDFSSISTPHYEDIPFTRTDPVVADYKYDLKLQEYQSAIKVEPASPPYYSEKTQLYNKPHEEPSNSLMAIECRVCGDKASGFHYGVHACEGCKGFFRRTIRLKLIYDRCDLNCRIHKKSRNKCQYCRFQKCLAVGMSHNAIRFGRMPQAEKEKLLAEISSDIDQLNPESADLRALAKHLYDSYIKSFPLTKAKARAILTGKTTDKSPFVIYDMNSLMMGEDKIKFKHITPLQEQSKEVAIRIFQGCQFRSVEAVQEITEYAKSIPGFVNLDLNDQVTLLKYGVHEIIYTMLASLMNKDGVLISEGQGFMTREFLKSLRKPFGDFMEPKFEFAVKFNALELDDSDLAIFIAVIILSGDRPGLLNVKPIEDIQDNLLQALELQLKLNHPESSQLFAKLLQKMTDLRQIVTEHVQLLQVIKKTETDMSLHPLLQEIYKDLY
# In short: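 GeneBLAzer PPARg UAS-bla HEK293H cells, 5 h post-plating, exposed to compounds 17 h at 37C. LiveBLAzer B/G FRET substrate added for 1 h at room temperature; beta-lactamase reporter read by fluorescence intensity.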
# [15] = biological target: Nuclear receptor subfamily 1 group I member 2 (Homo sapiens) (UniProt O75469); experiment: Human pregnane X receptor (PXR) activation by small molecules, qHTS assay (AID 1346985); further: nearly all actives have a fitted effect of over 40% in size
# In short: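 DPX-2 cells (HepG2 co-transfected with a PXR response element and a CYP3A4-promoter luciferase construct) were seeded at 2,000 per well, rested 5 hr at 37C, then exposed to DMSO-dissolved compounds for 24 hr. Activation was read as luciferase luminescence.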
smiles,measurement,setting,value
Nc1ccc([N+](=O)[O-])cc1,Potency,[1],43.6 µM (active)
CO/C=C(/C(=O)OC)c1ccccc1Oc1cc(Oc2ccccc2C#N)ncn1,Potency,[2],6.83 µM (active)
O=C1C(I)=CC(=C(c2cc(I)c(O)c(I)c2)c2ccccc2C(=O)O)C=C1I,Potency,[3],7.56 µM [inconclusive] (active)
same,outcome,[4],inactive
same,Potency,[5],inactive
same,outcome,[6],inactive
same,max activation,[7],-1.41%
same,Potency,[8],inactive
Cc1nnc2n1-c1sc(CCc3ccc(CC(C)C)cc3)cc1C(c1ccccc1Cl)=NC2C (configuration not stated),Potency,[9],29.8 µM [setting not given] (active)
Cc1cc(C(C)(C)c2ccc(O)c(C)c2)ccc1O,Potency,[9],37 µM (active)
same,Potency,[10],9.23 µM (active)
same,outcome,[4],inactive
same,outcome,[11],inactive
same,outcome,[12],inactive
CCCCC(CC)COC(=O)c1ccc(C(=O)OCC(CC)CCCC)cc1 (configuration not stated),outcome,[11],inactive
C[C@]12CC[C@@H](O)C[C@@H]1CC[C@@H]1[C@@H]2CC[C@]2(C)C(=O)CC[C@@H]12,outcome,[6],inactive
Cc1ccc(N(SC(F)(Cl)Cl)S(=O)(=O)N(C)C)cc1,Potency,[2],8.63 µM (active)
same,Potency,[9],7.76 µM (active)
OCC(c1ccc(Cl)cc1)c1ccc(Cl)cc1,outcome,[11],inactive
CCOC(=O)C(O)(c1ccc(Cl)cc1)c1ccc(Cl)cc1,Potency,[1],19.5 µM (active)
same,Potency,[13],inactive
same,Potency,[2],19.5 µM (active) and 68.6 µM (active)
same,Potency,[3],55.5 µM [cytotoxic] (active) and 54.9 µM [inhibitor] (active)
same,outcome,[4],inactive
CN1CSC(=S)N(C)C1,Potency,[14],inactive
same,Potency,[9],inactive
same,outcome,[11],inactive
same,outcome,[12],inactive
ClC1=C(Cl)[C@]2(Cl)[C@@H]3[C@@H](Cl)[C@H]4O[C@H]4[C@@H]3C1(Cl)C2(Cl)Cl,Potency,[9],43.6 µM (active)
same,outcome,[4],inactive
same,Potency,[5],inactive
same,outcome,[12],inactive
CCN(CC)C(=O)Cl,outcome,[6],inactive
CNC(=O)Oc1cc(C)c(SC)c(C)c1,outcome,[6],inactive
O=C(Nc1ccccc1-c1ccc(Cl)cc1)c1cccnc1Cl,Potency,[3],inactive
same,Potency,[14],51.9 µM (active)
c1ccc2c(c1)Sc1ccccc1N2CC1CN2CCC1CC2 (configuration not stated),Potency,[9],26.6 µM (active)
same,Potency,[5],11.9 µM (active)
CCC(C)=O,outcome,[11],inactive
O=[N+]([O-])c1c(Cl)c(Cl)cc(Cl)c1Cl,Potency,[3],inactive
CC1COC(Cn2cncn2)(c2ccc(Oc3ccc(Cl)cc3)cc2Cl)O1 (configuration not stated),Potency,[9],49 µM (active)
same,Potency,[10],1.93 µM (active)
same,outcome,[4],inactive
same,Potency,[5],49 µM (active)
same,outcome,[11],inactive
same,outcome,[6],inactive
Clc1ccccc1-c1ccccc1Cl,Potency,[10],inactive
same,outcome,[4],inactive
CCc1cccc(C)c1N,outcome,[12],inactive
Nc1ccc(Cl)cc1Cl,outcome,[4],inactive
O=C(O)C(c1ccc(Cl)cc1)c1ccc(Cl)cc1,outcome,[12],inactive
CCCN1CCC[C@H](c2cccc(O)c2)C1,max activation,[7],-2.62%
same,Potency,[8],inactive
same,Potency,[15],inactive
CCCCCN(C)CCC(O)(P(=O)(O)O)P(=O)(O)O,Potency,[1],inactive
same,Potency,[13],inactive
same,Potency,[2],inactive
same,Potency,[8],inactive
same,Potency,[15],inactive
CCCCc1ccc(C(=O)O)nc1,Potency,[3],inactive
C[C@]12N[C@H](Cc3ccccc31)c1ccccc12,Potency,[3],inactive
same,max activation,[7],-5.86%
same,Potency,[8],inactive
same,Potency,[15],inactive
CC(C)NC(C)Cc1ccc(I)cc1 (configuration not stated),Potency,[3],inactive
same,max activation,[7],-3.06%
same,Potency,[8],inactive

# Reference: PubChem BioAssay (Tox21)
